Results published in PubChem BioAssay (EPA / NIEHS).
The source made the active and inactive calls. The calls were made as follows: active = hit-call score of the fitted dose curve at least 0.9, where 1 is the maximum; inactive = score below 0.9.

What was measured:
[1] = ATG_CRE_CIS: Attagene CIS-FACTORIAL HepG2 Assay for human cAMP Responsive Element (CRE) binding protein 3 (AID 2282926); conditions: HepG2 CRE cis-reporter, Attagene multiplexed mRNA; actives raise or lower the signal
Summary of the method: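 Human liver HepG2, transient MRTU transfection, 24 h compound exposure. Total RNA → oligo(dT) RT → PCR → 6-FAM primer extension → HpaI cut → CE. Activity called both directions vs DMSO.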

[2] = molecular target: CCAAT/enhancer-binding protein beta (Homo sapiens) (UniProt P17676); assay: ATG_C_EBP_CIS: Attagene CIS-FACTORIAL HepG2 Assay for human CCAAT/Enhancer Binding Protein (C/EBP) beta (AID 2282927); conditions: HepG2 Attagene cis-factorial transcription factor reporter; actives raise or lower the signal
CCAAT/enhancer-binding protein beta (Homo sapiens), sequence (P17676 whole entry, looked up): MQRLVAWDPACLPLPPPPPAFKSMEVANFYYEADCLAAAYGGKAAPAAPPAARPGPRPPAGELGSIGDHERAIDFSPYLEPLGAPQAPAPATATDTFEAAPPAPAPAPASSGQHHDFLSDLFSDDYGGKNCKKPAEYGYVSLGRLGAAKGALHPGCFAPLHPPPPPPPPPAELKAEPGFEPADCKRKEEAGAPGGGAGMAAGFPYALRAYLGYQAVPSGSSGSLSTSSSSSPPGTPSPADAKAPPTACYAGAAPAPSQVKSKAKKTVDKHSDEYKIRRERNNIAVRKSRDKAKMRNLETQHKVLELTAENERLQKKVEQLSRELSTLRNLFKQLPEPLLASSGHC
Summary of the method: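 HepG2 transiently transfected with multiplexed reporter units under cis-regulatory promoters reporting endogenous C/EBPb activity. After 24 h exposure, reporter mRNA assayed by RT-PCR, fluorescent labelling, HpaI digestion and capillary electrophoresis; bidirectional fitting versus DMSO.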

[3] = ATG_CMV_CIS: Attagene CIS-FACTORIAL HepG2 Assay for human CMV (Internal Marker) (AID 2282928); conditions: HepG2 CMV promoter reporter, transcription factor profiling; actives raise or lower the signal;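 also: endpoint acts as a background internal control marker rather than a target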
Summary of the method: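 CMV internal-marker background readout in transiently transfected HepG2 cells bearing cis-regulated reporter units. Reporter mRNA is measured 24 h after dosing by RT-PCR and capillary electrophoresis, with bidirectional fitting against DMSO.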

[4] = ATG_DR4_LXR_CIS: Attagene CIS-FACTORIAL HepG2 Assay for human Liver X Receptor (LXR), DR4 submotif (AID 2282929); conditions: HepG2 Attagene DR4 cis-reporter, mRNA transcription; actives raise or lower the signal
Summary of the method: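 The endpoint is DR4-element-driven reporter transcripts after 24 h chemical exposure of transfected HepG2 cells. These were measured via RT-PCR and capillary electrophoresis, and gain or loss of signal was fitted relative to DMSO controls.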

[5] = molecular target: Aryl hydrocarbon receptor (Homo sapiens) (UniProt P35869); assay: ATG_Ahr_CIS: Attagene CIS-FACTORIAL HepG2 Assay for human Aryl Hydrocarbon Receptor (Ahr) (AID 2282930); conditions: HepG2 AhR cis-factorial reporter transcription; actives raise or lower the signal
Aryl hydrocarbon receptor (Homo sapiens), sequence (P35869 whole entry, looked up): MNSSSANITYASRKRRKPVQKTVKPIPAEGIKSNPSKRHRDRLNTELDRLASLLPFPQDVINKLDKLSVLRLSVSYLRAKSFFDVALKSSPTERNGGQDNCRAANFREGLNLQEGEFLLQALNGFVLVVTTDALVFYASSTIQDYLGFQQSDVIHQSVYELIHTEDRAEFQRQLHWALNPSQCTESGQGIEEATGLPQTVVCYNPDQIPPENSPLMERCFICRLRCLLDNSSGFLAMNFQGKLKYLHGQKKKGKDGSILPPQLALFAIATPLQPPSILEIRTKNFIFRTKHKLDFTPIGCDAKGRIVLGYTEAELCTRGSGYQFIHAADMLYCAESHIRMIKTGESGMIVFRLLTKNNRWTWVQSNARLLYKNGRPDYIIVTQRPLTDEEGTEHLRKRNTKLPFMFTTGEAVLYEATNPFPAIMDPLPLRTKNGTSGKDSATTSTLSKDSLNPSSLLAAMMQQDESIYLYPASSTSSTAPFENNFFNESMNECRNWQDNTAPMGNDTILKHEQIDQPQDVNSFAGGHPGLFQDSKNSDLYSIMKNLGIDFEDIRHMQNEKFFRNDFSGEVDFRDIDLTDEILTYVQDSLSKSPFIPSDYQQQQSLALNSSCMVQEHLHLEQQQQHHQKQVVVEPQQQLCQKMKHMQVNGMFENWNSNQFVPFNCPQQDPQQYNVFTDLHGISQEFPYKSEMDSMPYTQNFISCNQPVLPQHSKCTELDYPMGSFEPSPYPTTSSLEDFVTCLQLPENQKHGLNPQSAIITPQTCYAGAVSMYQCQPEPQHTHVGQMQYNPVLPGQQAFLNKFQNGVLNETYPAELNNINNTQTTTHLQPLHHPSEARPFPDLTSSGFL
Summary of the method: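 HepG2 cells transiently transfected with cis-element-driven multiplexed reporter units; endogenous AhR activity read as reporter mRNA 24 h after dosing, via RT-PCR, 6-FAM labelling, HpaI digestion and capillary electrophoresis. Bidirectional fit relative to DMSO.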

[6] = ATG_AP_1_CIS: Attagene CIS-FACTORIAL HepG2 Assay for human Activator Protein 1 (AP-1) (AID 2282931); conditions: HepG2 Attagene cis-factorial AP-1 reporter mRNA; actives raise or lower the signal
Summary of the method: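 Readout is reporter transcript level from endogenous transcription factor activity, quantified by RT-PCR with fluorescent primer extension and capillary electrophoresis. Transiently transfected HepG2 cells, 24 h exposure. Curves fitted both directions versus DMSO.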

[7] = ATG_AP_2_CIS: Attagene CIS-FACTORIAL HepG2 Assay for human Activator Protein 2 (AP-2) (AID 2282932); conditions: HepG2 AP-2 cis-reporter, Attagene transcription factor profiling; actives raise or lower the signal
Summary of the method: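 Multiplexed mRNA reporter assay in HepG2: cis-regulated units report endogenous factor activity after 24 h treatment. Fluorescence from capillary electrophoresis of RT-PCR products gives the signal, with DMSO as baseline.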

[8] = molecular target: Transcription factor E2F1 (Homo sapiens) (UniProt Q01094); assay: ATG_E2F_CIS: Attagene CIS-FACTORIAL HepG2 Assay for human E2F Transcription Factor 1 (AID 2282935); conditions: HepG2 Attagene cis-reporter, E2F reporter RNA transcripts; actives raise or lower the signal
Transcription factor E2F1 (Homo sapiens), sequence (Q01094 whole entry, looked up): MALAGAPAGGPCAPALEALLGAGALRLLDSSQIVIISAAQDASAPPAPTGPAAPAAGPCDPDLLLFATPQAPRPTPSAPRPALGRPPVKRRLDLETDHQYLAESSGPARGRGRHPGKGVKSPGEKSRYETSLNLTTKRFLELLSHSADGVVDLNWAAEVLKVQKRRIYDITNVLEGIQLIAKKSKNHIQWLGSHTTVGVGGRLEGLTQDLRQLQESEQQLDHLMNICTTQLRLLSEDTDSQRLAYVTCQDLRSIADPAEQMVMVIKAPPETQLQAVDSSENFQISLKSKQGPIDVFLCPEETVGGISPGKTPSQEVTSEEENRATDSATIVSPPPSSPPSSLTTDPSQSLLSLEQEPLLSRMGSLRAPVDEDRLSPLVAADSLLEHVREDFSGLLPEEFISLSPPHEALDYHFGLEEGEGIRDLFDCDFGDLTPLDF
Summary of the method: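 Measures reporter transcript levels via RT-PCR with capillary electrophoresis detection in HepG2 cells harboring cis-regulated reporter units; 24 h post-dose; bidirectional curve fitting with DMSO as baseline.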

[9] = ATG_E_Box_CIS: Attagene CIS-FACTORIAL HepG2 Assay for human Enhancer Box (E-box) (AID 2282936); conditions: HepG2 E-box cis-reporter transcription, actives raise or lower the signal
Summary of the method: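 First, HepG2 cells receive multiple cis-regulated reporter constructs by transient transfection. Next, chemicals are applied for 24 h. Finally, reporter mRNA is quantified via RT-PCR and capillary electrophoresis, with DMSO as baseline.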

[10] = ATG_M_61_CIS: Attagene CIS-FACTORIAL HepG2 Assay for M61 Transcription Factor (Internal Marker) (AID 2282937); conditions: HepG2 Attagene CIS-FACTORIAL M61 internal marker reporter; actives raise or lower the signal
Summary of the method: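 Readout is reporter mRNA by RT-PCR, fluorescent primer extension and capillary electrophoresis, with gain or loss fitted relative to DMSO. Transfected HepG2 cells carrying endogenous-TF-driven cis reporters were exposed to chemicals for 24 hours.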

[11] = ATG_EGR_CIS: Attagene CIS-FACTORIAL HepG2 Assay for human Early Growth Response 1 (EGR1) (AID 2282938); conditions: HepG2 Attagene CIS-FACTORIAL EGR reporter mRNA; actives raise or lower the signal
Summary of the method: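 After 24 h compound exposure, RNA from reporter-transfected HepG2 cells was reverse-transcribed, PCR-amplified, fluorescently labelled and resolved by capillary electrophoresis. EGR1 reporter transcript changes, up or down, were fitted against DMSO, reflecting endogenous transcription-factor activity.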

[12] = ATG_M_19_CIS: Attagene CIS-FACTORIAL HepG2 Assay for M19 Transcription Factor (Internal Marker) (AID 2282939); conditions: HepG2 Attagene CIS-FACTORIAL M19 internal marker reporter; actives raise or lower the signal
Summary of the method: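 Chemical-treated HepG2 (24 h) with MRTU constructs; reporter transcripts detected by fluorescent RT-PCR fragment analysis on capillary electrophoresis. Internal background marker, DMSO as baseline.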

[13] = ATG_Ets_CIS: Attagene CIS-FACTORIAL HepG2 Assay for human Erythroblast Transformation Specific (ETS) (AID 2282941); conditions: HepG2 ETS cis-reporter transcription, actives raise or lower the signal
Summary of the method: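 HepG2 cells transfected with multiple cis-regulated reporter units measuring endogenous ETS-driven transcription, 24 h after dosing. Reporter mRNA quantified by RT-PCR with capillary electrophoresis; bidirectional fit relative to DMSO.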

[14] = ATG_FoxO_CIS: Attagene CIS-FACTORIAL HepG2 Assay for human Forkhead box O (FoxO) (AID 2282943); conditions: HepG2 Attagene cis-reporter, FoxO element, mRNA; actives raise or lower the signal
Summary of the method: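 HepG2 cells transiently transfected with cis-element-driven reporter units report endogenous FoxO activity. After 24 h chemical exposure, reporter mRNA quantified by RT-PCR, fluorescent labeling, HpaI digestion and capillary electrophoresis; bidirectional fit versus DMSO.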

[15] = ATG_GATA_CIS: Attagene CIS-FACTORIAL HepG2 Assay for human GATA Binding Protein (AID 2282944); conditions: HepG2 GATA cis-element reporter, Attagene multiplex mRNA; actives raise or lower the signal
Summary of the method: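 Transfected cis-reporter HepG2 cells were treated with chemicals for 24 hours. Total RNA was then converted to cDNA, amplified with reporter-specific primers and analysed by fluorescent capillary electrophoresis, using DMSO-treated wells as baseline.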

[16] = ATG_ERE_CIS: Attagene CIS-FACTORIAL HepG2 Assay for Estrogen Response Element (ERE) (AID 2282940); conditions: HepG2 ERE cis-reporter, Attagene RNA transcript; actives raise or lower the signal
Summary of the method: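 Human liver cells (HepG2) bearing transiently transfected, promoter-regulated reporter units were exposed 24 h. Reporter mRNA induction was detected by capillary electrophoresis of labelled RT-PCR products and fitted bidirectionally to DMSO.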

[17] = molecular target: Hepatocyte nuclear factor 3-beta (Homo sapiens) (UniProt Q9Y261); assay: ATG_FoxA2_CIS: Attagene CIS-FACTORIAL HepG2 Assay for human Forkhead box A2 (FOXA2) (AID 2282942); conditions: HepG2 cis-reporter transcription factor activity, 24 h; actives raise or lower the signal
Hepatocyte nuclear factor 3-beta (Homo sapiens), sequence (Q9Y261 whole entry, looked up): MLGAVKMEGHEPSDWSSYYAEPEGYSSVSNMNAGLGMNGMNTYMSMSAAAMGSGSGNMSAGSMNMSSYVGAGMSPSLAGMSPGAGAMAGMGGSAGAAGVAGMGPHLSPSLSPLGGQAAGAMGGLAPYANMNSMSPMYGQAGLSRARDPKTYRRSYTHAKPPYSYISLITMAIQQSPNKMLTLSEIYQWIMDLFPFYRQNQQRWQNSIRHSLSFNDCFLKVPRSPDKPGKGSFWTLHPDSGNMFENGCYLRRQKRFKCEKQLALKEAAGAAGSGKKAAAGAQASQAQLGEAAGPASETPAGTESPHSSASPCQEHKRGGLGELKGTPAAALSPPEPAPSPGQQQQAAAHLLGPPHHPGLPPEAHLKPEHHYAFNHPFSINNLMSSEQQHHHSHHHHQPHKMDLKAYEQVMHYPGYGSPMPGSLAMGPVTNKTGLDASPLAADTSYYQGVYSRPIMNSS
Summary of the method: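 Endogenous transcription factor activity is captured via cis-element-driven reporter transcripts in transfected HepG2. Total RNA taken at 24 h post-dosing; labelled RT-PCR products resolved by capillary electrophoresis. Gain or loss fitted versus DMSO.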

[18] = ATG_GLI_CIS: Attagene CIS-FACTORIAL HepG2 Assay for human Zinc Finger Protein GLI1 (AID 2282945); conditions: HepG2, Attagene cis-factorial reporter mRNA, GLI element; actives raise or lower the signal
Summary of the method: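 Transiently transfected HepG2 cells report endogenous transcription factor activity via cis-element-driven reporter units. After 24 h compound exposure, reporter mRNA was measured by RT-PCR with capillary electrophoresis; bidirectional fitting against DMSO baseline.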

[19] = ATG_BRE_CIS: Attagene CIS-FACTORIAL HepG2 Assay for human Bone Morphogenetic Protein (BMP) Response Element (BRE) (AID 2282933); conditions: HepG2 BMP response element reporter, Attagene transcription factor profiling; actives raise or lower the signal
Summary of the method: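 A HepG2 multiplex reporter system measured inducible reporter mRNA 24 h post-dosing. Detection: RT-PCR, 6-FAM primer extension, HpaI digestion, capillary electrophoresis. Activity fitted bidirectionally relative to DMSO.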

[20] = molecular target: Retinoic acid receptor alpha (Homo sapiens) (UniProt P10276); assay: ATG_DR5_RAR_CIS: Attagene CIS-FACTORIAL HepG2 Assay for human Retinoic Acid Receptor Alpha (RARE), DR5 submotif (AID 2282934); conditions: HepG2 Attagene cis-factorial RARE DR5 reporter, mRNA; actives raise or lower the signal
Retinoic acid receptor alpha (Homo sapiens), sequence (P10276 whole entry, looked up): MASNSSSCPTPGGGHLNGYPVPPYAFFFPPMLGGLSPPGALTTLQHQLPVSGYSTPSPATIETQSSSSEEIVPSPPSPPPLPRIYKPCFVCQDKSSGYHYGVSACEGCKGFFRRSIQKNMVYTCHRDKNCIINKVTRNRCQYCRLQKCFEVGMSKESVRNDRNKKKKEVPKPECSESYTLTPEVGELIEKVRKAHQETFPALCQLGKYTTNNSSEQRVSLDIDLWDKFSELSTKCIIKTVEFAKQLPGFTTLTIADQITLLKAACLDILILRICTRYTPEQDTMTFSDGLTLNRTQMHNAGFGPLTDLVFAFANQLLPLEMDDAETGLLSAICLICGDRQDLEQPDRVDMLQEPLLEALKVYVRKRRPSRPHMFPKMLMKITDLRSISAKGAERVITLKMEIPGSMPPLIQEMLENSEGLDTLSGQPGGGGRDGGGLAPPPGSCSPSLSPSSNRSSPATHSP
Summary of the method: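 HepG2 cells transiently transfected with multiplexed reporter units; DR5 cis-element drives reporter through endogenous transcription factors. After 24 h dosing, reporter mRNA quantified by RT-PCR, fluorescent labeling, HpaI digestion and capillary electrophoresis; bidirectional fitting versus DMSO.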

Measured: AC50

CN(C)CCOCCN(C)C
not listed: [16] | [17] | [18] | [19] | [20]
inactive: all other assays above

C=CC(C)(CCC=C(C)C)OC=O (centres undefined)
not listed: [11] | [13] | [15] | [19] | [20]
inactive: all other assays above

COc1ccc(NC(=O)CC(C)=O)cc1
not listed: [7] | [12] | [16]
inactive: all other assays above

CC(C)=CCC/C(C)=C/COC=O
not listed: [12] | [13] | [16] | [17] | [19]
inactive: all other assays above

CC(C=O)Cc1ccc(C(C)C)cc1 (centres undefined)
not listed: [7] | [16] | [18] | [20]
inactive: all other assays above

O=C(Cl)c1cccc(C(=O)Cl)c1
not listed: [12] | [16] | [19] | [20]
inactive: all other assays above

Cc1cc(C2(c3cc(C)c(O)cc3C)OS(=O)(=O)c3ccccc32)c(C)cc1O
active: [5] 44.5 µM | [16] 2.74 µM
not listed: [15] | [17] | [19] | [20]
inactive: all other assays above

NC(=O)Nc1ccc(Cl)cc1
not listed: [19] | [20]
inactive: all other assays above

CNC[C@H](O)c1cccc(O)c1
not listed: [16] | [19]
inactive: all other assays above

O=C(O)CCCCC1CCSS1 (centres undefined)
not listed: [19] | [20]
inactive: all other assays above

CC(=O)c1c(C)cc(C(C)(C)C)cc1C
not listed: [7] | [16]
inactive: all other assays above

Cc1cccc(C)c1C
not listed: [11] | [16] | [19] | [20]
inactive: all other assays above

O=S(=O)(O)c1ccc(O)c2ncccc12
active: [5] 37.5 µM
not listed: [19] | [20]
inactive: all other assays above

O=C(O)c1snc(Cl)c1Cl
active: [1] 155 µM | [4] 100 µM | [5] 14.5 µM | [6] 100 µM | [11] 164 µM | [14] 130 µM
not listed: [12] | [16] | [19] | [20]
inactive: all other assays above

Cc1ccc(C=O)cc1
not listed: [7] | [20]
inactive: all other assays above

O=c1[nH]nnc2ccccc12
not listed: [15] | [16] | [19] | [20]
inactive: all other assays above

CC(=O)O[C@]1(C(C)=O)CC[C@H]2[C@@H]3C[C@H](C)C4=CC(=O)CC[C@]4(C)[C@H]3CC[C@@]21C
active: [16] 9.49 µM
not listed: [19] | [20]
inactive: all other assays above
